By AC50 is commonly meant the concentration at which the activity in the assay is half-maximal.

Records with an inconclusive call do not appear. Activity calls are given as the source filed them. How the source made its calls, unless noted: active means hit-call score of the fitted dose curve at least 0.9, where 1 is the maximum; inconclusive means response in the unintended direction; inactive means score below 0.9.

The values that follow come from PubChem BioAssay (EPA / NIEHS).

Experiment [1] can be described thus: ATG_TCF_b_cat_CIS: Attagene CIS-FACTORIAL HepG2 Assay for human T-Cell-Factor with beta-catenin (TCF/b-cat) (AID 2282965; active means hit-call score of the fitted dose curve at least 0.9, where 1 is the maximum; inactive means score below 0.9). To be noted: HepG2 TCF/beta-catenin cis-reporter transcription, actives raise or lower the signal. A digest of the protocol:
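Measured: reporter mRNA in HepG2 transiently transfected with cis-promoter reporter units, 24 h after chemical addition. Fitting was bidirectional, DMSO as negative control.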

A short description of experiment [2]: ATG_TGFb_CIS: Attagene CIS-FACTORIAL HepG2 Assay for human Transforming Growth Factor (TGF) (AID 2282967; active means hit-call score of the fitted dose curve at least 0.9, where 1 is the maximum; inactive means score below 0.9). To be noted: HepG2 Attagene CIS TGFb reporter, mRNA transcription; actives raise or lower the signal. Summed up:
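HepG2 cells transiently transfected with cis-promoter-driven multiple reporter units measure endogenous TF activity; reporter mRNA quantified at 24 h by RT-PCR, FAM labeling, HpaI digestion and capillary electrophoresis. Bidirectional fit vs DMSO.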

The target of experiment [3] is Nuclear receptor subfamily 1 group I member 3 (Homo sapiens) (UniProt Q14994). The experiment can be described thus: ATG_CAR_TRANS: Attagene TRANS-FACTORIAL HepG2 Assay for human Constitutive Androstane Receptor (CAR) (AID 2282969).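 Further: activators raise reporter mRNA above DMSO so AC50 marks induction.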 Particulars: HepG2 Attagene TRANS-FACTORIAL CAR reporter. A digest of the protocol: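 Readout is reporter mRNA induction, quantified by fluorescent primer extension and capillary electrophoresis after RT-PCR. Cells were HepG2 transiently carrying chimeric NR-Gal4 constructs with GAL4-UAS reporters, treated for 24 h; activity scored upward from DMSO.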

The target in experiment [4] is X-box-binding protein 1 (Homo sapiens) (UniProt P17861). The experiment can be described thus: ATG_Xbp1_CIS: Attagene CIS-FACTORIAL HepG2 Assay for human X-box Binding Protein 1 (XBP1) (AID 2282972; active means hit-call score of the fitted dose curve at least 0.9, where 1 is the maximum; inactive means score below 0.9). To be noted: HepG2 XBP1 cis-element reporter, Attagene multiplex; actives raise or lower the signal. A digest of the protocol: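 HepG2, transient MRTU transfection (cis-promoter driven), 24 h compound exposure. Total RNA → oligo(dT) RT → PCR → 6-FAM labeling → HpaI cut → CE. Bidirectional fit vs DMSO.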
Chain of X-box-binding protein 1 (Homo sapiens) (P17861 whole entry, looked up): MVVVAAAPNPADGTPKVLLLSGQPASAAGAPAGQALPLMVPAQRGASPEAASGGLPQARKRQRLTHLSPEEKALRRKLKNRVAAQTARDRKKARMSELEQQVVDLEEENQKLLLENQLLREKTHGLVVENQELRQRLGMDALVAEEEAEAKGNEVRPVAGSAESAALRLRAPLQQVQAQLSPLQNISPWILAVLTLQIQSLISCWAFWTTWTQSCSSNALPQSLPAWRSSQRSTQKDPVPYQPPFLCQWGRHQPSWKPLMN

The target of experiment [5] is Hepatocyte nuclear factor 4-alpha (Homo sapiens) (UniProt P41235). The experiment can be described thus: ATG_HNF4a_TRANS: Attagene TRANS-FACTORIAL HepG2 Assay for human Hepatocyte Nuclear Factor 4 alpha (HNF4a) (AID 2282982). To be noted: HepG2 HNF4a transactivation reporter, mRNA readout. A digest of the protocol: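 Transfected HepG2 reporter cells are dosed for 24 h; reporter RNA is reverse-transcribed, amplified, fluorescently labelled and HpaI-digested before CE sizing. Positive-direction fit against DMSO.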
Chain of Hepatocyte nuclear factor 4-alpha (Homo sapiens) (P41235 whole entry, looked up): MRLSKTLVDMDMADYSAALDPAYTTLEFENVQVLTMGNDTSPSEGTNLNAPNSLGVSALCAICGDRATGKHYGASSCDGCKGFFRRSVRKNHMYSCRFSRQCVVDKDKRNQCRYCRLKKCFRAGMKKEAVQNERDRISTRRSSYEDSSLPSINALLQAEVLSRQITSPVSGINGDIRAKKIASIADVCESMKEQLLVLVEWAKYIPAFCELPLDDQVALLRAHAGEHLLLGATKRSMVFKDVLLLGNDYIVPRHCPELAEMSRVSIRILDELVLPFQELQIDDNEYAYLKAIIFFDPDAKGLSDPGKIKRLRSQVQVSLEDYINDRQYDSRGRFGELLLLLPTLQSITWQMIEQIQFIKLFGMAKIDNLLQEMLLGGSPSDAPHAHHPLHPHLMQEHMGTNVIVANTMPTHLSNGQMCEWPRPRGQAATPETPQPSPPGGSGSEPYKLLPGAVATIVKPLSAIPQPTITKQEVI

The nature of experiment [6]: ATG_M_06_TRANS: Attagene TRANS-FACTORIAL HepG2 Assay for M06 Transcription Factor (Internal Marker) (AID 2282983).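 Further: reporter transcript level by RT-PCR then capillary electrophoresis fluorescence.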 To be noted: HepG2 Attagene TRANS M06 internal marker reporter. A digest of the protocol: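 Transfect HepG2 with MRTUs → dose compounds 24 h → isolate RNA, oligo(dT) RT → PCR with reporter primers → 6-FAM primer extension → HpaI digest → CE fragment analysis. Positive direction vs DMSO.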

The target in experiment [7] is Transcriptional activator Myb (Homo sapiens) (UniProt P10242). The experiment can be described thus: ATG_Myb_CIS: Attagene CIS-FACTORIAL HepG2 Assay for human Myeloblastosis (Myb) Proto-Oncogene Transcription Factor (AID 2282986; active means hit-call score of the fitted dose curve at least 0.9, where 1 is the maximum; inactive means score below 0.9). To be noted: HepG2 Attagene CIS-FACTORIAL Myb reporter transcription; actives raise or lower the signal. A digest of the protocol:
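HepG2 cells were transiently transfected with cis-regulated multiple reporter transcription units reflecting endogenous Myb activity, then exposed to compound for 24 hours. Reporter mRNA was measured by RT-PCR with capillary electrophoresis; bidirectional fitting versus DMSO baseline.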

The nature of experiment [8]: ATG_VDRE_CIS: Attagene CIS-FACTORIAL HepG2 Assay for human Vitamin D Receptor Element (VDRE) (AID 2282968; active means hit-call score of the fitted dose curve at least 0.9, where 1 is the maximum; inactive means score below 0.9). Particulars: HepG2 VDRE cis-reporter transcription, actives raise or lower the signal. A digest of the protocol: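 In transiently transfected HepG2 liver cells, gain or loss of reporter mRNA after 24 h exposure is scored relative to DMSO, using fluorescence detection by capillary electrophoresis of RT-PCR products.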

The target in experiment [9] is Estrogen receptor (Homo sapiens) (UniProt P03372). The experiment can be described thus: ATG_ERa_TRANS: Attagene TRANS-FACTORIAL HepG2 Assay for human Estrogen Receptor alpha (ERa) (AID 2282970). To be noted: HepG2 Attagene TRANS ERa GAL4 reporter, mRNA. A digest of the protocol:
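Human liver HepG2, transient transfection of multiple GAL4-UAS reporter units; TRANS format (exogenous NR-Gal4 chimera). 24 h dosing. Readout: reporter mRNA, RT-PCR, 6-FAM primer extension, HpaI digest, capillary electrophoresis. Positive direction vs DMSO.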

Experiment [10] concerns the target Glucocorticoid receptor (Homo sapiens) (UniProt P04150). The experiment can be described thus: ATG_GR_TRANS: Attagene TRANS-FACTORIAL HepG2 Assay for human Glucocorticoid Receptor (GR) (AID 2282978).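 Further: activators score as hits since higher reporter transcript over DMSO is fitted.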 To be noted: HepG2 Attagene TRANS GR reporter, mRNA transcription. Summed up:
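HepG2 cells transiently transfected with multiplexed reporter units in which chimeric NR-GAL4 proteins drive GAL4-UAS reporters; 24 h compound exposure. Reporter mRNA measured by RT-PCR, 6-FAM labelling, HpaI digestion and capillary electrophoresis; gain-of-signal fitted versus DMSO.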

The target in experiment [11] is Oxysterols receptor LXR-beta (Homo sapiens) (UniProt P55055). The experiment can be described thus: ATG_LXRb_TRANS: Attagene TRANS-FACTORIAL HepG2 Assay for human Liver X Receptor beta (LXRb) (AID 2282981). To be noted: HepG2 Attagene TRANS GAL4-LXRb reporter, mRNA. Summed up: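 Cells: HepG2, transiently transfected with GAL4-UAS reporter units plus LXRb-Gal4 fusion. Treatment: 24 h. Detection: reporter mRNA by RT-PCR, 6-FAM labelling, HpaI digestion, capillary electrophoresis.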
Chain of Oxysterols receptor LXR-beta (Homo sapiens) (P55055 whole entry, looked up, the tested form may be a part): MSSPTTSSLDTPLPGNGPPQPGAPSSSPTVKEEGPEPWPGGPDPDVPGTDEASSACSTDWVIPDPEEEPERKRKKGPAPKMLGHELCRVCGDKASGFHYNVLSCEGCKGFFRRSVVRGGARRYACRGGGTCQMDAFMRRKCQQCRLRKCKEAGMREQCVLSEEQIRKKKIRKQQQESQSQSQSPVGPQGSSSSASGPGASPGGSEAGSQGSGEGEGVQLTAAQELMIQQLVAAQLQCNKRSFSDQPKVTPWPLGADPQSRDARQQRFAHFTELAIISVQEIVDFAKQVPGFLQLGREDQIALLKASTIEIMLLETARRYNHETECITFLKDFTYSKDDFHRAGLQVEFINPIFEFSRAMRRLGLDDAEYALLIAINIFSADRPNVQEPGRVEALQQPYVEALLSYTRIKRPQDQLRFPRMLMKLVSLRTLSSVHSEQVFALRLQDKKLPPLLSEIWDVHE

Experiment [12] concerns the target Nuclear receptor subfamily 4 group A member 2 (Homo sapiens) (UniProt P43354). The experiment can be described thus: ATG_NURR1_TRANS: Attagene TRANS-FACTORIAL HepG2 Assay for human Nuclear Receptor Related Protein 1 (NURR1) (AID 2282985). To be noted: HepG2 Attagene TRANS reporter, mRNA readout. Summed up:
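Cells: HepG2, transiently transfected. Exposure: 24 h. Detection: fluorescence of labelled RT-PCR products separated by capillary electrophoresis; upward fit versus DMSO.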

Experiment [13] is described as follows: ATG_M_19_TRANS: Attagene TRANS-FACTORIAL HepG2 Assay for M19 Transcription Factor (Internal Marker) (AID 2282974). Particulars: HepG2 Attagene TRANS-FACTORIAL M19 internal marker reporter. Summed up: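 HepG2 cells transiently transfected with multiple GAL4-UAS reporter transcription units were exposed to chemicals for 24 h. Reporter mRNA was read by RT-PCR, 6-FAM primer extension, HpaI digestion and capillary electrophoresis; gain of signal fitted relative to DMSO.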

Experiment [14] is described as follows: ATG_GAL4_TRANS: Attagene TRANS-FACTORIAL HepG2 Assay for GAL4 (Internal Marker) (AID 2282976). To be noted: HepG2 Attagene TRANS GAL4 internal marker reporter. Summed up: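 First, HepG2 cells were transfected with reporter units under GAL4-UAS control. Next, they were treated with chemical for 24 h. Finally, RNA was reverse-transcribed, PCR-amplified, FAM-labelled and resolved by capillary electrophoresis, with induction scored against DMSO.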

The target of experiment [15] is Estrogen-related receptor gamma (Homo sapiens) (UniProt P62508). The experiment can be described thus: ATG_ERRg_TRANS: Attagene TRANS-FACTORIAL HepG2 Assay for human Estrogen-Related Receptor gamma (ERRg) (AID 2282977).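 Further: hits increase reporter signal over DMSO so potencies reflect activators.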 Particulars: HepG2 Attagene TRANS reporter, ERRg transactivation. A digest of the protocol: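 Transient HepG2 transfectants, 24 h compound exposure, GAL4-UAS reporter mRNA by RT-PCR/6-FAM labelling/capillary electrophoresis; positive direction vs DMSO.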
Chain of Estrogen-related receptor gamma (Homo sapiens) (P62508 whole entry, looked up, the tested form may be a part): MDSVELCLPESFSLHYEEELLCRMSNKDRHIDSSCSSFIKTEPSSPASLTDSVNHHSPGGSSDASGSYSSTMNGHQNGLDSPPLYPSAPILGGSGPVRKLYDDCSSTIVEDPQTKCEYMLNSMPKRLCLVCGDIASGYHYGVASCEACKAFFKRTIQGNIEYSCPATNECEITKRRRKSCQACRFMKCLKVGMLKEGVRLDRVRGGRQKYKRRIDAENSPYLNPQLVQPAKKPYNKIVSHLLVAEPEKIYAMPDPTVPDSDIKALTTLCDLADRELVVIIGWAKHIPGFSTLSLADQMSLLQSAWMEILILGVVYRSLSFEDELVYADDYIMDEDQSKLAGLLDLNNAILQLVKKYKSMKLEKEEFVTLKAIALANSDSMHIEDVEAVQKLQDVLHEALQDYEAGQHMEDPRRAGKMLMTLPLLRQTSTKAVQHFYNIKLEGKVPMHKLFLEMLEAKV

Experiment [16] has as its target Oxysterols receptor LXR-alpha (Homo sapiens) (UniProt Q13133). The experiment can be described thus: ATG_LXRa_TRANS: Attagene TRANS-FACTORIAL HepG2 Assay for human Liver X Receptor alpha (LXRa) (AID 2282980). To be noted: HepG2 Attagene TRANS reporter, LXRa transactivation. A digest of the protocol:
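Transfect HepG2 with GAL4-UAS multiplex reporter constructs (TRANS format, chimeric receptor-GAL4); treat 24 h; extract RNA, reverse-transcribe, PCR-amplify, FAM-label, HpaI-digest; resolve fragments by capillary electrophoresis. Upward response vs DMSO.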

Experiment [17] in a line: ATG_M_32_TRANS: Attagene TRANS-FACTORIAL HepG2 Assay for M32 Transcription Factor (Internal Marker) (AID 2282984).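 Further: transcript level of a background control reporter unit measured by RT-PCR and capillary electrophoresis.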 Particulars: HepG2 Attagene TRANS M32 internal marker reporter. Summed up:
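Using transiently transfected HepG2 cells exposed to test chemicals for 24 h, reporter transcripts are converted to labelled cDNA fragments and quantified by capillary electrophoresis. DMSO defines the activity baseline.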

Experiment [18] has as its target Bile acid receptor (Homo sapiens) (UniProt Q96RI1). The experiment can be described thus: ATG_FXR_TRANS: Attagene TRANS-FACTORIAL HepG2 Assay for Farnesoid X Receptor (FXR) (AID 2282979).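 Further: hits raise reporter mRNA above DMSO so AC50 marks FXR activation.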 To be noted: HepG2 Attagene TRANS FXR-GAL4 reporter transcription. Summed up: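 Transient transfection of HepG2 with multiplexed GAL4-UAS reporter units; exogenous FXR-GAL4 chimera. Dose 24 h → TriZol RNA → oligo(dT) RT → PCR, 6-FAM primer extension, HpaI cut → CE. Gain vs DMSO.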

Experiment [19] has as its target Steroid hormone receptor ERR1 (Homo sapiens) (UniProt P11474). The experiment can be described thus: ATG_ERRa_TRANS: Attagene TRANS-FACTORIAL HepG2 Assay for human Estrogen-Related Receptor alpha (ERRa) (AID 2282971). To be noted: HepG2 Attagene TRANS reporter, ERRa transactivation. Summed up: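 Reporter transcript induction was quantified by RT-PCR and capillary electrophoresis of FAM-labelled, HpaI-cut products after 24 h treatment of HepG2 cells carrying transiently transfected GAL4-UAS reporter units and an exogenous ERRa-Gal4 fusion; activity scored as increase over DMSO.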

Chain of Glucocorticoid receptor (Homo sapiens) (P04150 whole entry, looked up, the tested form may be a part): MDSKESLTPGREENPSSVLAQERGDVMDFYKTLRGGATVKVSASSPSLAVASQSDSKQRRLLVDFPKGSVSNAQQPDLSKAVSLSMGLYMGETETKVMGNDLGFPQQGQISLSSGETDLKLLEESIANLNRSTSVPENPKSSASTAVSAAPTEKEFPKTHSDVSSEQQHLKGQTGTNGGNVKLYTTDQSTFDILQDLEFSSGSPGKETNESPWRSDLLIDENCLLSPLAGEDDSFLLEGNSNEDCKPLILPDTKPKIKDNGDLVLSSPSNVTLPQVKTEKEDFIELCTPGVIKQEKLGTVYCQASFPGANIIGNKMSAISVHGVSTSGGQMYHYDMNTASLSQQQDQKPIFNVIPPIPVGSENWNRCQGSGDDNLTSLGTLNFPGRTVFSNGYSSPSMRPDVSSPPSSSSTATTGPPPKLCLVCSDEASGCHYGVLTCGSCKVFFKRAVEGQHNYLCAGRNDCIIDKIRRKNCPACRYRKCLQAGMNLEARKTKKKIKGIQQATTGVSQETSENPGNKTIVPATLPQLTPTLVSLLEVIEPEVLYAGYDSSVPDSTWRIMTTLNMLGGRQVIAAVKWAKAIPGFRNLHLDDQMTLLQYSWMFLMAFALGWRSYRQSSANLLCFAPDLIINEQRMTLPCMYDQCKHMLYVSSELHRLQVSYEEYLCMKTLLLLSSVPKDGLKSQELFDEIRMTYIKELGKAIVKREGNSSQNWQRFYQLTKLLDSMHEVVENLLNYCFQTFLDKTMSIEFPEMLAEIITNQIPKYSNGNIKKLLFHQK
Chain of Nuclear receptor subfamily 4 group A member 2 (Homo sapiens) (P43354 whole entry, looked up): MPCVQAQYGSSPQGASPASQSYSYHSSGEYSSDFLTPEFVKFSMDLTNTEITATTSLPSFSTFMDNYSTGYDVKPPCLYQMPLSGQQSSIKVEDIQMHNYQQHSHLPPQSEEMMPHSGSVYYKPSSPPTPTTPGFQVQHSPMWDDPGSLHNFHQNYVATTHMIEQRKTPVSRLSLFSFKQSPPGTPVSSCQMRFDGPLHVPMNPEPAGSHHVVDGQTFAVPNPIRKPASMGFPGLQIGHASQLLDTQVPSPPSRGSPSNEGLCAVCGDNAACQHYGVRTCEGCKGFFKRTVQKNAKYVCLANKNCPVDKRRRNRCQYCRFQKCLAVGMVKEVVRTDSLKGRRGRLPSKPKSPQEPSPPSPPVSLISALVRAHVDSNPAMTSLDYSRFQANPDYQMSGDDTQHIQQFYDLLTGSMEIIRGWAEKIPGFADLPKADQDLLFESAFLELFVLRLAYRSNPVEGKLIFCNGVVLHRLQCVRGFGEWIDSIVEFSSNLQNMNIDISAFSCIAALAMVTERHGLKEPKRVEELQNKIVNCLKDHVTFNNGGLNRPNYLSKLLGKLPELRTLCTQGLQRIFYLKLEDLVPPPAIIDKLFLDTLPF
Chain of Transcriptional activator Myb (Homo sapiens) (P10242 whole entry, looked up): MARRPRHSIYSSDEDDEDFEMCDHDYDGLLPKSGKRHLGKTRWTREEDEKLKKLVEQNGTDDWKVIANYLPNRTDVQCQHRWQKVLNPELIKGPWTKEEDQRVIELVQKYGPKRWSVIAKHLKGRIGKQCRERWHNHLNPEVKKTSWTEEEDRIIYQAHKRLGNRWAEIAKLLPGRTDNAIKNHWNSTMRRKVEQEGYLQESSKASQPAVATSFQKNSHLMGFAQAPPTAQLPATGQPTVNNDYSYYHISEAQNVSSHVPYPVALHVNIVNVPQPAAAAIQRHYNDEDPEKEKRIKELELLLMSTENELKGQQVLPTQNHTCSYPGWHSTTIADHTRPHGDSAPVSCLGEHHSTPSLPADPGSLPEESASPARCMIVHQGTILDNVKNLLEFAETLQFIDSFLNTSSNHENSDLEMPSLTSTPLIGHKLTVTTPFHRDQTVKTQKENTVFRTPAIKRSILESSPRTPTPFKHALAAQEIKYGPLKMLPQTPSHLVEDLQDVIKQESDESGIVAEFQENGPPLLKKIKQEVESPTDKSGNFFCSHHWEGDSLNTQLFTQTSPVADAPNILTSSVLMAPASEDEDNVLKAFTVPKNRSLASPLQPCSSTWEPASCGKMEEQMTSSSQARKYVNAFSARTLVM
Chain of Oxysterols receptor LXR-alpha (Homo sapiens) (Q13133 whole entry, looked up, the tested form may be a part): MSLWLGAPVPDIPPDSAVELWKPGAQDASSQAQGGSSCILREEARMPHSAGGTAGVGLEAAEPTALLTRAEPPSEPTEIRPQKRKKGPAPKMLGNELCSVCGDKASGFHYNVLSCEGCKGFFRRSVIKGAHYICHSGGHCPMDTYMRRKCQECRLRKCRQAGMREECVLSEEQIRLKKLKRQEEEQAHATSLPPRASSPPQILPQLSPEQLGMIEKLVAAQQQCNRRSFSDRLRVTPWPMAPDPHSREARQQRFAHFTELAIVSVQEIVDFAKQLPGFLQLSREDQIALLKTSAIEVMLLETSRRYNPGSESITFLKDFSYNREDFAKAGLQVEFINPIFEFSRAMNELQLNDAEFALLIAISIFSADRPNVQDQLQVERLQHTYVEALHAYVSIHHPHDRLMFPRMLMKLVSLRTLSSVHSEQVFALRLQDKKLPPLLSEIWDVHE
Chain of Estrogen receptor (Homo sapiens) (P03372 whole entry, looked up, the tested form may be a part): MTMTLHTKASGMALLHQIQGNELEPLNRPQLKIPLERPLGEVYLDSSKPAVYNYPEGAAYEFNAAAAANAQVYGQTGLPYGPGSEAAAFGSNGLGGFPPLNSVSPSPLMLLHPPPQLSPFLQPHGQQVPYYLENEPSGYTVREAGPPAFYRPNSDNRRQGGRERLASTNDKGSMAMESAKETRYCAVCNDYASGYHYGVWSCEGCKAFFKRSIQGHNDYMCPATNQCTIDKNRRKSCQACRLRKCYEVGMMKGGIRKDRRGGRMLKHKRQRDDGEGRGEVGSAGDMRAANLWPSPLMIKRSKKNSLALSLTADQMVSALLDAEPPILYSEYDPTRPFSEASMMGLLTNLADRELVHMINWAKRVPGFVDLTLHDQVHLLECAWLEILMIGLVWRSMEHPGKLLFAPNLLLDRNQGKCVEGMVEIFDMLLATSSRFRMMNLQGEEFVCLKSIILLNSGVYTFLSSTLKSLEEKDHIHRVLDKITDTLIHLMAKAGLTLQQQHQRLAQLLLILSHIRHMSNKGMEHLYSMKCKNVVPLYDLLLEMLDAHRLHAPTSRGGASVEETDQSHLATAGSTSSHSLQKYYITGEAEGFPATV

Consider `C=CC(C)CCCC(C)(C)O` (stereo not drawn), for which the outcome in [1], in experiment [2], in experiment [3], in experiment [4], in [5] and in experiment [6] was inactive. Also, the call in [7] was inactive.
Regarding `CC(C)(C)c1cccc(O)c1`, the result in experiment [1], in [2], in experiment [4], in experiment [10], in experiment [11] and in [6] was inactive. Moreover, the call in [12] and in [7] was inactive. Further, the values for the AC50 in [8] and in experiment [9] were 28.1 µM (active) and 14.7 µM (active), respectively.
As to `C=COCC1CCC(COC=C)CC1` (stereo not drawn), the result in experiment [1], in experiment [2], in experiment [8], in [3], in [9] and in experiment [13] was inactive. In addition, the call in [14], in [15], in experiment [10], in [16], in experiment [17] and in experiment [12] was inactive. Also, the compound was classed as inactive in experiment [7].
With `CCOC(=O)CCCCCCCCC(=O)OCC`, the compound was classed as inactive in [1], in experiment [2], in experiment [8], in experiment [9], in experiment [13] and in experiment [14]. The compound was classed as inactive in experiment [5], in experiment [17], in experiment [12] and in [7].
Take `CC(=O)c1cccnc1`: the result in experiment [1], in [2], in experiment [4], in experiment [13], in [11] and in experiment [17] was inactive. In addition, the result in [7] was inactive.
Take `CN1CCc2cccc3c2[C@H]1Cc1ccc(O)c(O)c1-3`: the compound was classed as inactive in experiment [1], in experiment [2], in experiment [9], in experiment [15], in experiment [10] and in experiment [18]. The call in [16], in [11], in [5] and in [7] was inactive.
Consider `N#CCCCC(C#N)CCC#N` (stereo not drawn), for which the compound was called inactive in experiment [1], in experiment [2], in experiment [19], in experiment [4], in experiment [14] and in experiment [15]. The result in experiment [16], in experiment [11], in experiment [6], in [12] and in experiment [7] was inactive.
For the compound `CCCCOCC(C)OCC(C)O` (stereo not drawn), the compound was called inactive in experiment [1], in experiment [2], in [8], in [3], in experiment [9] and in experiment [4]. Also, the call in [13], in [16], in experiment [11], in experiment [5], in [17] and in experiment [7] was inactive.
Turning to `CC1(C)[C@H](C=C(Cl)Cl)[C@H]1C(=O)OCc1cccc(Oc2ccccc2)c1`, the compound was classed as inactive in experiment [1], in experiment [2], in experiment [3], in experiment [4], in [13] and in [14]. Moreover, the outcome in experiment [10], in experiment [5], in [6], in experiment [12] and in [7] was inactive. In addition, the results for the AC50 in experiment [8] and in experiment [9] were 4.62 µM (active) and 8.45 µM (active), respectively.
In the case of `CC(C)(O)CCc1ccccc1`, the call in experiment [1], in experiment [2], in experiment [9], in experiment [4], in experiment [10] and in experiment [18] was inactive. For the same compound, the compound was classed as inactive in [11], in [5], in experiment [12] and in [7].
